An excerpt weighted towards active compounds, which were near 3% of everything screened.
15-hLO inh: 15-hLO (ALOX15) enzyme inhibition | AID 887 | P16050 | Potency, µM (highest dose often 57.1 µM), for the others: top-dose activity change, negative = inhibition, usual class: inhibitors | actives 1.4% (n = 74,000) | purified 15hLO-1, xylenol orange hydroperoxide absorbance; also: % is scaled to controls: 0 for no effect and ±100 for the full control effect; nearly all actives have a fitted effect of over 55% in size
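Hydroperoxide formed from arachidonic acid (50 uM) by purified human 15hLO-1 (40 nM) oxidizes ferrous iron, and the ferric-xylenol orange complex is read at 573 versus 405 nm. Compounds were preincubated 15 min; reaction ran 6 min at room temperature.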
HEK293 cAMP cs: raises cAMP in parental HEK293 cells, TSHR agonist counter-screen; parental HEK293 CNG cAMP sensor, membrane potential fluorescence; Potency, µM (doses to about 57.1 µM), without a hit: at the highest dose activation, most hits filed as activators; actives 2.5% (n = 73,000); also: % of control where 0% means no effect; nearly all actives have a fitted effect of over 55% in size
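Counterscreen for endogenous-receptor signalling: CNG-channel HEK 293 cells report cAMP rise by membrane depolarization. After 60 min dye equilibration with 100 uM RO 20-1724, compounds incubated 30 min before bottom-read fluorescence at 590 nm.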
Caspase-7 inhib: allosteric or competitive inhibitors of human caspase-7 | AID 889 | actives 0.02% (n = 75,000) | Potency, µM (highest dose often 57.5 µM), inactives show at the highest dose activity change, negative = inhibition, actives largely listed as inhibitors | recombinant caspase-7, Ac-DEVD-AFC fluorescence rate; active = well fitted inhibition curve with a large enough effect in the main read-out, with a control signal flat, not every such curve was filed as active; inconclusive = small, poorly fitted or top-dose-only effect, or a change in a side signal; also: % of control where 0% means no effect
Caspase-1 inhib: caspase-1 (human) inhibition, allosteric or competitive; P29466; Caspase-1 enzyme, Ac-WEHD-AFC fluorogenic rate; Potency, µM (highest dose often 57.5 µM), for inactives: at the highest dose activity change, negative = inhibition, actives largely listed as inhibitors; actives 0.03% (n = 75,000);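 also: plate controls were vehicle for no effect and no substrate for full effect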
TSHR agonist: TSH receptor (human) agonism; Potency, µM (titrated, usually from 57.1 µM), for inactives: at the top dose activation, most hits filed as activators; AID 926; actives 0.48% (n = 73,000); HEK293-CNG-TSHR cells (CNG channel as cAMP sensor), membrane potential dye, cAMP; active = well fitted activation curve with a large enough effect in the main read-out, with a control signal flat, not every such curve was filed as active; inconclusive = small, poorly fitted or top-dose-only effect, or a change in a side signal; inactive = no such curve, though single readings can be large or run the other way; % of control where 0% means no effect;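 also: the control signal comes from parental cells without the receptor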
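HEK 293 cells stably expressing TSHR and a cAMP-gated CNG channel; parental CNG-only cells as counterscreen. Cells preloaded 60 min with membrane potential dye plus 100 uM RO 20-1724, then compound 30 min; fluorescence read at 590 nm.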
ALOX15B inhib: inhibitors of human 15-lipoxygenase 2 (ALOX15B) | O15296 | purified 15hLO-2, xylenol orange hydroperoxide absorbance | Potency, µM (doses to about 57.1 µM), for inactives: top-dose activity change, negative = inhibition, most hits filed as inhibitors | actives 0.56% (n = 110,000) | AID 881; also: % is scaled to controls: 0 for no effect and ±100 for the full control effect; nearly all actives have a fitted effect of over 60% in size
Target sequence (O15296 whole entry, looked up): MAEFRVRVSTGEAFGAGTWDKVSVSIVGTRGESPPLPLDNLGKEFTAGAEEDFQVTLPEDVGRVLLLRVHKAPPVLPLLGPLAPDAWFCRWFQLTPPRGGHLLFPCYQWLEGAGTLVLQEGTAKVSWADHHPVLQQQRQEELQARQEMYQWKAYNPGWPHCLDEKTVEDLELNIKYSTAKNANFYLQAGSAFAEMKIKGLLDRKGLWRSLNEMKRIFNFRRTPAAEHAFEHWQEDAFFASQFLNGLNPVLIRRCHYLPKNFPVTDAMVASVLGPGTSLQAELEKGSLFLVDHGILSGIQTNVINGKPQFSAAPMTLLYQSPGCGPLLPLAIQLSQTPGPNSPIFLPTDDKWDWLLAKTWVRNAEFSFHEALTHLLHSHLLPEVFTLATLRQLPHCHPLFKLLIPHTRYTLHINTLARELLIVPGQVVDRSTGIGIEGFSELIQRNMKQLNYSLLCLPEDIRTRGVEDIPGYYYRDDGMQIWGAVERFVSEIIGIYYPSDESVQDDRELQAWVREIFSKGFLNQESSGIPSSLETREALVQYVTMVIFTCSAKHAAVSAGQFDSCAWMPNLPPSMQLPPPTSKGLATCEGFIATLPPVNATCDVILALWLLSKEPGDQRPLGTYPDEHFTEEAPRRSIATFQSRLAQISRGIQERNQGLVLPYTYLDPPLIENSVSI
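Purified human 15hLO-2 (50 nM final) preincubated with compounds 15 min at room temperature in 25 mM Hepes pH 7.5, 0.01% Triton X-100, then 45 uM arachidonic acid added for 90 min; hydroperoxide detected via ferrous/xylenol orange, 573/405 nm absorbance ratio.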
The depositor's hits bear a star; ? = inconclusive; . = no result given; ! = repeats disagree; [ ] = dose if it differs, or a comment. Unless noted, calls follow the shape of the dose curve; as a rule, active = well fitted curve in the direction sought with a large enough effect; inconclusive = small, poorly fitted or top-dose-only effect, or another doubt; inactive = no such curve, though single readings can be large; an effect the other way counts as inactive or inconclusive. Potency is read from the fitted curve at half-maximal effect.

SMILES	15-hLO inh	HEK293 cAMP cs	Caspase-7 inhib	Caspase-1 inhib	TSHR agonist	ALOX15B inhib
COc1ccc(-c2nc(C#N)c(N3CC(C)OC(C)C3)o2)cc1OC (stereo not drawn)	7%	-20%	0%	1%	.	.
O=C(Sc1nnc(-c2ccccc2)o1)N1c2ccccc2Sc2ccccc21	2.5µM*	-11%[11.4 µM]	-1%	-2%	-21%[11.4 µM]	.
N#Cc1nc(-c2ccco2)oc1N1CCN(C(c2ccccc2)c2ccccc2)CC1	3%	13%	1%	-1%	4µM*	-6%
N#CC(c1ccc(Cl)cc1)c1ccc(Cl)nn1 (stereo not drawn)	.	.	.	.	.	-6%
Cc1ccc(C2C(C#N)=C(N)SC(N)=C2C#N)o1	6.3µM*	10%	-18%	-16%	11%	?
CO[C@@H]1COC(=O)[C@H](C)NC(=O)C/C=C\[C@@H](C)[C@@H](NS(=O)(=O)c2ccc(C)cc2)COC(=O)C/C=C\[C@@H]1C	5%[11.4 µM]	-1%[11.4 µM]	1%[11.5 µM]	-1%[11.5 µM]	16%[11.4 µM]	.
O=C(Nc1cccc(Cn2cccn2)c1)c1cc2c(s1)CCCC2	-17%	28%	-1%	-1%	.	11%
Cc1cccc(OCCCCCn2ccnc2)c1C	33%	32µM*	0%	0%	?	8%
CC(=O)N1CCN(c2ccc(NCc3cccs3)cc2)CC1	13µM*	-8%	0%	-1%	-4%	25µM*
COc1cccc(-c2nc(Cc3ccc(OC)c(OC)c3)no2)c1	5%	25µM*	-2%	-1%	?	9%
Cn1cccc1C(=O)N1CCC2(CCCN(Cc3nccs3)C2)CC1	11%	12%	-2%	-7%	-1%	-1%
O=C(NC1CCCCC1)C(c1ccncc1)N(C(=O)Cn1nnc(-c2cccs2)n1)C1CCCC1 (stereo not drawn)	-10%	?	1%	-2%	?	.
CC(C)=CCC/C(C)=C/CO	7.9µM*!	6%[11.4 µM]	2%[11.5 µM]	-1%[11.5 µM]	-2%[11.4 µM]	-2%[11.4 µM]
CCNc1ncc2nc(-c3ccc(OC)cc3)c(=O)n(-c3ccc(OC)cc3)c2n1	-2%	32µM*	?	.	?	-3%
CCCn1c(=O)c2ccccc2n2c(SCCOc3ccccc3)nnc12	-4%	10µM*	-1%	-1%	?	-12%
CN=C(N)/N=C(\N)Nc1cc2ccccc2c2ccccc12	6%[11.4 µM]	8%[11.4 µM]	-1%[11.5 µM]	-1%[11.5 µM]	1%[11.4 µM]	4%[11.4 µM]
COCCn1c(=O)c(C)nc2cnc(N3CCOCC3)nc21	23%	?	-23%	-15%	?	-7%
COC(=O)c1ccc(COC(=O)c2ccc(-n3cnnn3)cc2)o1	-5%	7%	-3%	0%	13%	-5%
Cc1cc(=O)cc2oc3cc(N)c(-c4c(C)cc(O)cc4O)c(C)c3nc1-2	?	.	-30%	-13%	.	?
COCCN(C(=O)Cn1nnc2ccccc21)C(C(=O)NC1CCCC1)c1cccc(OC)c1OC (stereo not drawn)	-10%	20µM*	0%	0%	?	-4%
Cc1ccccc1/C=C\C1=NCCN1	-10%	12%	2%	4%	0.13µM*	-7%
CN1/C(=C\C(=O)COc2ccc3c(c2)OCO3)C(C)(C)c2ccccc21	-18%	32µM*	-14%	?	?	-6%
N#C/C(=C\c1ccc(N2CCOCC2)o1)c1nc2ccccc2[nH]1	.	.	.	.	.	-28%
Cc1cc(C)nc(N2CCN(c3nc(C)nc4c3oc3ccccc34)CC2)n1	2%	5%	-1%	0%	14%	.
N#CC1=C(N)SC(N)=C(C#N)C1c1ccc(C(F)(F)F)cc1	?	18%	-5%	-14%	-4%	13µM*
SMILES	15-hLO inh	HEK293 cAMP cs	Caspase-7 inhib	Caspase-1 inhib	TSHR agonist	ALOX15B inhib
CC1CCCN(c2nc3ccsc3c(=O)s2)C1 (stereo not drawn)	-13%	25µM*	-9%	-11%	?	3%[2.29 µM]
Cc1ccc(C2C(C#N)=C(N)Oc3n[nH]c(-c4cccs4)c32)s1 (stereo not drawn)	25µM*	3%	-4%	-1%	18%	-3%
CCc1c(C#N)c(SCCC(=O)Nc2ccc(OC)cc2)nc2c1C(=O)CC(C)(C)C2	.	.	.	.	.	-5%
CCOC(=O)OCC1OC(c2cc(C)cc(C)c2)C=CC1OC(=O)OCC (stereo not drawn)	-5%[11.4 µM]	-2%[11.4 µM]	-1%[11.5 µM]	0%[11.5 µM]	0%[11.4 µM]	.
Cc1ccc(S(=O)(=O)N2CCC[C@H]2C(=O)OC(C)C(=O)Nc2ncc(Cl)cc2Cl)cc1 (stereo partly drawn)	.	.	.	.	.	-10%
COCCOc1ccc(C(F)(F)F)cc1Nc1nc2ccccc2o1	-22%	-13%	-3%	-1%	13µM*	4%
Nc1cc(S(=O)(=O)O)ccc1O	-3%	0%	-1%	-2%	0%	0%
O=C(OCC(=O)N1CCCCC1)c1cc2ccccc2cc1O	-14%	12%	-3%	-2%	1%	-12%
Cc1cc(C)c2c(-n3cccc3)c(C(=O)O)sc2n1	5%	?	1%	-2%	?	-1%
Cc1ccc(-c2nnc(SCC(=O)N3CC(C)CC(C)C3)o2)cc1C (stereo not drawn)	-18%	16µM*	-4%	-4%	?	.
O=c1c(-c2ccccc2)nc2cnc(N3CCNCC3)nc2n1-c1ccccc1	0.32µM*	10%	?	.	-9%	32%
COC(=O)[C@@]1(Cc2ccccc2)[C@H]2c3cc(C(=O)N(C)C)n(Cc4ccccn4)c3C[C@H]2CN1C(=O)c1ccccc1	.	?	-4%	-4%	?	-8%
O=C(O)C1(O)CC(O)C(O)C(O)C1 (stereo not drawn)	6%	.	2%	2%	.	0%
Cc1cc2ccccc2c[n+]1CC(O)C[n+]1cc2ccccc2cc1C	27%[11.4 µM]	5%[11.4 µM]	1%[11.5 µM]	-2%[11.5 µM]	-8%[11.4 µM]	-4%[11.4 µM]
COC(=O)c1ccc(Cn2cnc3c(cnn3-c3ccc(F)cc3)c2=O)o1	-4%	?	-2%	2%	?	-9%
CCN(CC1COc2ccccc2O1)C(=S)Nc1ccccc1 (stereo not drawn)	.	.	.	.	.	-14%
CC(C)(C)NC[C@H](O)c1cc(O)cc(O)c1	5%[25.6 µM]	16µM*	?	-4%[25.7 µM]	?	16%[25.6 µM]
Nc1nonc1-c1nc2ccccc2n1Cc1ccc(F)cc1Cl	4%	16µM*	-12%	-8%	?	21%
Oc1ccc(Nc2nc(-c3ccc4ccccc4c3)cs2)cc1	.	.	.	.	.	-6%
CCC1CCc2c(sc3ncnc(N4CCOCC4)c23)C1 (stereo not drawn)	-5%	32µM*	0%	-2%	?	5%
CCCC[C@@H]1C[C@H]1C(NC(=O)c1ccco1)c1ccc(Cl)cc1 (stereo partly drawn)	.	16µM*	-4%	1%	?	-2%
